Several values for one entry are separate records, joined by “and”; a condition that tells them apart may be missing. Equal entries are not always repeated. Hit rate of the full screen: of about 73,000 compounds, about 1,800 (2.5%) were called active. Where a call stands in place of a potency, no number is given. Not shown: some 13% with an inconclusive outcome. The call rests on the fitted dose curve; in most records, active means well fitted activation curve with a large enough effect; inconclusive means small, poorly fitted or top-dose-only effect; inactive means no such curve, though single readings can be large or run the other way. This excerpt belongs to a sample that is enriched for actives.
Assay: qHTS Assay for Agonists of the Thyroid Stimulating Hormone Receptor: Activators of Intracellular cAMP Concentrations in Parental HEK 293; further: nearly all actives have a fitted effect of over 55% in size
Details: parental HEK293 CNG cAMP sensor, membrane potential fluorescence; series mostly up to 57.1 µM
Source text: NIH Chemical Genomics Center [NCGC]
NIH Molecular Libraries Screening Centers Network [MLSCN]
PI Name: Dr. Marvin Gershengorn
This cell based assay utilized a cyclic nucleotide gated ion channel (CNG) as a biosensor for cAMP induction. HEK 293 cells stably expressing the modified CNG were purchased from BD biosciences (http://www.atto.com/products/actone/features_benefits.shtml) . Stimulation of cAMP production causes the CNG to open and subsequent membrane depolarization to occur. A fluorescent membrane potential dye (BD biosciences) was utilized to detect cAMP stimulation in cells.
The cells were maintained in DMEM medium (Invitrogen) containing 10 % FBS (Hyclone), 100 units/ml Penicillin, 100 ug/ml Streptomycin (Invitrogen), and 250 ug/ml Geneticin (Invitrogen) and 1 ug/ml Puromycin (Invitrogen) at 37C in 5% CO2. This assay was used as a counterscreen to "qHTS Assay for Agonists of the Thyroid Stimulating Hormone Receptor", to control for compounds signaling through endogenous receptors and other targets of HEK 293 cells.
NCGC Assay Protocol Summary:
High Throughput Screening. Freshly passaged cells were dispensed into 1536-well assay plates at 4 ul/well in DMEM containing phenol red (Invitrogen), 10% FCS (Hyclone), and 100 units/ml Penicillin, 100 ug/ml Streptomycin (Invitrogen) and incubated at 37 C with 5% CO2 for 20 to 36 hrs before the robotic screening. The screen was initiated by addition of 4 ul/well membrane potential dye containing 100 uM RO 20-1724 (Sigma Aldrich), followed by 60 min incubation at room temperature to allow for dye equilibration across the cell membrane. 23 nl/well compound or control was then added to the assay plates, which were incubated for additional 30 min before reading a Envision fluorescence plate reader (Perkin Elmer) in bottom-read mode for fluorescence intensity (emission at 590 nm).
Keywords: cAMP, CNG Ion Channel, quantitative high throughput screening, qHTS, HTS, probe identification, CNG, cAMP, cyclic nucleotide gated ion channel PubChem
Potency means the concentration at half of the fitted maximal effect.

Structure (SMILES) | activation | Potency
c1ccc(-c2oc3ncnc(N4CCOCC4)c3c2-c2ccccc2)cc1 |  | 15.8 µM (active)
CCC(C(=O)NC1CCCC1)N(C(=O)c1snc(C(N)=O)c1N)c1ccc2c(c1)OCCO2 (stereo not drawn) |  | 25.1 µM (active)
CNc1nc(-c2ccccc2OC)nc2ccccc12 |  | inactive
CCC[C@H]1C(=O)N2C(N(C)C)=Nc3ccc(C)cc3N2C1=O |  | inactive
CC(C)C(c1nnnn1C1CCCC1)N1CCN(c2ccccc2F)CC1 (stereo not drawn) |  | 15.8 µM (active)
COc1ccc(CCN(Cc2cc3cccc(C)c3[nH]c2=O)C(=O)N2CCCC2)cc1OC |  | inactive
CC(=O)N1CCC2(CCCN(c3ncccn3)C2)CC1 |  | inactive
CN1CCN(c2ccc(NC(=O)COc3ccc(Cl)cc3Cl)cc2)CC1 |  | inactive
O=C1[C@H]2[C@H]3[C@H](O)[C@H](O)C/C(=N/OCc4ccccc4)[C@H]3CC[C@@H]2C(=O)N1Cc1ccccc1 | -2.25% [at 11.4 µM] (inactive) | 
CCC(c1nnnn1Cc1ccco1)N(CCc1ccccc1)Cc1cc2cccc(C)c2[nH]c1=O (stereo not drawn) |  | 12.6 µM (active)
O=C(CC1N=C2c3ccccc3N=C(SCc3ccccc3Cl)N2C1=O)NCc1ccco1 (stereo not drawn) |  | 15.8 µM (active)
CCOC(=O)C1CCCN(C(=O)C2CCN(c3nnc(-n4cccc4)s3)CC2)C1 (stereo not drawn) |  | inactive
Cc1ccc2c(c1)c1ncnc(N3CCc4ccccc4C3)c1n2C |  | 25.1 µM (active)
CCCc1nc2ccccc2c(=O)n1NC(=O)c1c(O)c2ccccc2[nH]c1=O |  | inactive
CCC(C)(C)n1nnnc1C(c1cccs1)N1CCN(Cc2ccccc2)CC1 (stereo not drawn) |  | 12.6 µM (active)
CC1(C)CC(=O)C=C(NCCCNC2CCCCC2)C1 |  | inactive
Cc1cc2nc3c(=O)[nH]c(=O)nc-3n(C[C@H](O)[C@H](O)[C@H](O)CO)c2cc1C |  | inactive
O=C(c1cc(C(F)(F)F)cc(C(F)(F)F)c1)N1CCC[C@@]2(CCN(c3ccccn3)C2)C1 |  | 15.8 µM (active)
O=C(c1csnn1)N1CCC[C@@]2(CCN(Cc3nccs3)C2)C1 |  | 3.98 µM (active)
C(=C\c1ccccc1)/CSc1nnc(-c2cccnc2)n1Cc1ccco1 |  | 15.8 µM (active)
CC(C)(C)c1cc(CN2CCN(CCC#N)CC2)cc(C(C)(C)C)c1O |  | 7.94 µM (active)
Cc1ccc(C(=O)N2CCN(C3CCCCC3)CC2)s1 |  | inactive
C1CCC2OC2C1 (stereo not drawn) |  | inactive
O=C1c2ccccc2C(O)N1Cc1ccccc1Cl (stereo not drawn) |  | inactive

Structure (SMILES) | activation | Potency
COc1ccc(CCNC(=O)c2cc3sccc3n2C)cc1OC |  | inactive
COc1cccc([C@H](O)Cn2cc(-c3ccc(CON=C(C)C)cc3)nn2)c1 | 14.1% [at 11.4 µM] (inactive) | 
Cn1cccc1C1(C(F)(F)F)NCCNC1=O (stereo not drawn) |  | inactive
Cn1c(CNc2nc(-c3ccccc3)cs2)nnc1SCC(=O)c1ccccc1 |  | inactive
CC(C)CNC(=O)C1CCCN(S(=O)(=O)c2ccc(-n3cnnn3)cc2)C1 (stereo not drawn) |  | inactive
O=C(NC(Cc1ccccc1)C(=O)N1CCCC1C(=O)O)c1ccccc1 (stereo not drawn) |  | inactive
Cc1ccccc1NC(=O)c1cnn(-c2ccccc2)c1NC(=O)c1ccco1 |  | inactive
CC1CN(C(=O)c2ccc3c(c2)OCO3)OC(c2ccccc2)O1 (stereo not drawn) |  | inactive
CCn1nc(NC(=O)c2ccco2)c2cc3ccc(C)cc3nc21 |  | inactive
N#Cc1nc(COc2ccc(-c3ccccc3)cc2)oc1NCc1cccnc1 |  | inactive
COC(=O)c1oc2ccc(Br)cc2c1NC(C)=O |  | inactive
CCOC(=O)c1cc2cc(-c3c(C(=O)OCC)oc4cc(O)cc(O)c4c3=O)ccc2o1 |  | inactive
O=C(NCc1ccccc1)[C@H]1C[C@@H]1[C@H](NP(=O)(c1ccccc1)c1ccccc1)c1ccccc1 |  | inactive
CCOC(=O)CSc1nnc(-c2cccc(Br)c2)o1 |  | inactive
CCC(C)(C)N=C(NC#N)Nc1cccnc1 |  | inactive
COc1ccc(C(=O)NC(=O)CSc2nnc(-c3ccco3)n2-c2ccccc2)cc1 |  | inactive
COc1ccc(/C=C/NC(=O)c2ccc(OC)cc2)cc1 | -3.02% [at 11.4 µM] (inactive) | 
Cc1noc(C)c1-c1cc(NCc2cccnc2)ncn1 |  | inactive
O=C(c1cc(C(F)(F)F)cc(C(F)(F)F)c1)N1CCC2(CCCN(Cc3ccncc3)C2)CC1 |  | inactive
CCN(CC)CCCCn1c(-c2ccccc2)nc2c(N3CCOCC3)nc(C)nc21 |  | inactive
Cc1nc(C)c(C(=O)Nc2cccc(C)c2C)o1 |  | inactive
Oc1ccc2ccccc2c1C=NCc1c(O)ccc2ccccc12 | 1.97% [at 11.4 µM] (inactive) | 
COC(=O)c1c(NC(=O)CSc2nc3c(c(=O)n(C)c(=O)n3C)n2C(C)C)sc(C)c1C |  | inactive
COc1ccc(C2=NOC(C(=O)NCc3ccco3)C2)cc1OC (stereo not drawn) | 8.46% [at 2.29 µM] (inactive) | 

Structure (SMILES) | activation | Potency
COCCn1c(C)cc(C(=O)CSc2ncnc3sc4c(c23)CCC4)c1C |  | inactive
CC(C)C(c1nnnn1Cc1ccccc1)N1CCC(C(N)=O)CC1 (stereo not drawn) |  | inactive
Cc1ccccc1NC(=O)CNc1ccccc1N1CCCCC1 |  | inactive
CC(C)[C@H](CO)Nc1nc(Nc2cc(N)cc(Cl)c2)c2ncn(C(C)C)c2n1 |  | inactive
O=C(c1ccncc1)N1CCC2(CCCN(C(c3ccccc3)c3ccccc3)C2)CC1 |  | 10 µM (active)
COCCn1c(SCC(=O)Nc2cc(Cl)ccc2OC)nc2c(c1=O)SC(C)C2 (stereo not drawn) |  | inactive
CCCn1c(-c2ccc(F)cc2)nc2c(NCC3CCCN3CC)nc(C)nc21 (stereo not drawn) |  | 15.8 µM (active)
CC1CCCCN1CCCNC(=O)c1ccc(-n2c(=O)c(=O)[nH]c3ccccc32)cc1 (stereo not drawn) |  | inactive
CCOC(=O)CCC(=O)OCC(=O)NC(C)C1CC2CCC1C2 (stereo not drawn) |  | inactive
CCCOc1ccccc1C1CC(=O)Nc2cc3c(cc21)OCO3 (stereo not drawn) |  | 7.94 µM (active)
CO[C@@H]1COC(=O)C/C=C\[C@H](C)[C@@H](NS(=O)(=O)c2ccc(C)cc2)COC(=O)C/C=C\[C@@H]1C | 2.07% [at 11.4 µM] (inactive) and 4.9% [at 11.4 µM] (inactive) | 
COc1ccc(C2C3=C(OC(C)=O)c4ccccc4C3=Nc3c2c(=O)n(C)c(=O)n3C)cc1 (stereo not drawn) |  | 10 µM (active)
Cc1ccc(C)c(N2CCN(C(=O)CCc3nc4ccccc4[nH]3)CC2)c1 |  | inactive
O=C(CNCCO)NC12CC3CC(CC(C3)C1)C2 |  | inactive
COC(=O)[C@@]1(Cc2ccc(OC)cc2)[C@H]2c3cc(C(=O)N4CCCC4)n(Cc4ccc(OC(F)(F)F)cc4)c3C[C@H]2CN1C(=O)c1ccccc1 |  | 2.51 µM (active)
COCCOC(=O)C1=C(C)NC(=O)CC1c1cc2c(cc1Br)OCO2 (stereo not drawn) |  | inactive
Cc1ccc(NC(=O)c2cccc(N(C)C)c2)cc1NC(=O)c1ccc(O)cc1 |  | inactive
C#CCC(C(=O)OC)(C(=O)OC)C(C[N+](=O)[O-])c1ccccc1 (stereo not drawn) | -0.955% [at 11.4 µM] (inactive) | 
Cc1cc(C)cc(OCc2nnc(SCC(=O)Nc3ccccc3)o2)c1 |  | inactive
CC(=O)Nc1ccc(N2CCOCC2)c(C(=O)Nc2cccc(C)c2)c1 |  | inactive
C[C@@H]1O[C@@H](O[C@@H]2[C@@H](O)[C@H](OCCc3ccc(O)c(O)c3)O[C@H](CO[C@@H]3O[C@H](CO)[C@@H](O)[C@H](O)[C@H]3O)[C@H]2OC(=O)/C=C/c2ccc(O)c(O)c2)[C@H](O)[C@H](O)[C@H]1O |  | inactive
C=CC(=O)c1ccc2ccccc2c1 |  | inactive
COC(=O)C1(C)C=CCN1C(=O)c1ccccc1 (stereo not drawn) |  | inactive
CC(Sc1nncn1C)C(=O)Nc1ccccc1-c1ccccc1 (stereo not drawn) |  | inactive

Structure (SMILES) | activation | Potency
CC(C)N(C(=O)COC(=O)c1ccccc1C(=O)N1CCN(c2ccc(F)cc2)CC1)C(C)C |  | inactive
Cn1c(=O)c2c(nc(CN3CCOCC3)n2Cc2ccccc2)n(C)c1=O |  | inactive
NC(=O)COc1ccc2c3c(c(=O)oc2c1)CCCCC3 |  | inactive
CC(Cc1cccs1)NC(=O)NC1CCCCC1 (stereo not drawn) |  | inactive
COc1cc2c(cc1OC)C(c1ccc(C)o1)CC(=O)N2 (stereo not drawn) |  | inactive
COc1cc(-c2nn3c(-c4cccc(C)c4)nnc3s2)cc(OC)c1OC |  | inactive
O=C(NCc1ccco1)c1cccn2c(=O)c3cc(Br)ccc3nc12 |  | inactive
Nc1nonc1C(=O)NCCc1ccccc1 |  | inactive
CCC(c1nnnn1C1CCCC1)N(Cc1cccs1)Cc1cc2cccc(C)c2[nH]c1=O (stereo not drawn) |  | inactive
O=C(NCCc1ccc2c(c1)OCCO2)c1cc2ccccc2o1 |  | 25.1 µM (active)
CCSC(C)CC1C/C(=N/O)c2c(C)noc2C1 (stereo not drawn) |  | inactive
COc1ccccc1-c1nc(NCCNC(C)=O)c2ccccc2n1 |  | inactive
CC1CCCN(Cc2nc3c(c(=O)n(C)c(=O)n3C)n2CC(=O)c2ccccc2)C1 (stereo not drawn) |  | inactive
Nc1nonc1-c1nc2ccccc2n1Cc1ccc(F)cc1 |  | 20 µM (active)
CCCN(CCC)C(=O)C1c2ccccc2Oc2ccccc21 |  | 12.6 µM (active)
O=C(CNC(=O)c1ccc(Cl)cc1Cl)NCC(=O)Nc1ccccc1N1CCOCC1 |  | inactive
CCC[C@@H]1C[C@@]1(CCC)C(NC(=O)c1ccc(-c2ccccc2)cc1)c1cccc(Cl)c1 (stereo partly drawn) |  | inactive
O=C(CCSc1ccccc1)NCCSc1ccccn1 |  | inactive
CC1CN(C2CCCCC2)c2nc3c(c(=O)n(C)c(=O)n3C)n2C1 (stereo not drawn) |  | inactive
C[C@@H](c1ccccc1)N1C(=O)[C@H]2[C@H]3[C@H](O)[C@H](O)C/C(=N/OC[C@@H](O)COCc4ccco4)[C@@H]3CC[C@@H]2C1=O | 5.7% [at 11.4 µM] (inactive) | 
CN1CCc2nc(-c3ccccc3)c(-c3ccccc3)cc2C1 | 0.173% [at 11.4 µM] (inactive) | 

Reference: PubChem BioAssay AID938 (National Center for Advancing Translational Sciences (NCATS), 2007)
